{"source": "PubChem BioAssay AID449762", "about": "(Southern Research Specialized Biocontainment Screening …, 2010)", "note": "About 1,900 (0.58%) of roughly 330,000 compounds were called active. About 4% were inconclusive and are not listed. These entries were drawn from the full list. Results with a measured potency or affinity are listed apart. A number with no mark means an inactive call. Rule as the data show it: inconclusive = inhibition above about 70% without an active follow-up result; inactive = below that.", "data": [{"test": "M. tuberculosis growth inhibition, HTS (AID 449762);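 also: bacterial growth assessed after seven days of incubation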", "details": "M. tuberculosis H37Rv growth inhibition, 7H9 media; at 25 µM; hits give high values", "units": {"inhibition": "%"}, "values": [{"smiles": "O=C1C=C(c2cccc3c2sc2ccccc23)C[C@@H](c2ccc(Cl)cc2)C1", "inhibition": -0.695}, {"smiles": "CCCC(=O)Nc1ccc(C(N)=O)cc1", "inhibition": -1.73}, {"smiles": "CSc1ccc(/C=C/C(=O)Nc2ccccc2)cc1", "inhibition": 10.6}, {"smiles": "CSc1nsc(SCC(=O)NC2CCCCC2)n1", "inhibition": 66.1}, {"smiles": "Cc1nnc(SCC(=O)N2CCCCC2)s1", "inhibition": -0.73}, {"smiles": "COc1cc(OC)c(C(=O)OCC(=O)Nc2c(C)n(C)n(-c3ccccc3)c2=O)cc1OC", "inhibition": 1.54}, {"smiles": "O=C1NC[C@H](c2ccccc2)N(CC2CCCCC2)C1=O", "inhibition": -2.23}, {"smiles": "C/C(=N\\Nc1ccc([N+](=O)[O-])cc1)c1ccc(N)cc1", "inhibition": -12.2}, {"smiles": "C/C(=N\\Nc1ccccc1)c1cccc(N)c1", "inhibition": -1.02}, {"smiles": "Cn1cnc(S(=O)(=O)N2CCN(c3ccc(Cl)cc3)CC2)c1", "inhibition": 1.05}, {"smiles": "CC(C)COC(=O)Nc1ccccc1C(=O)N1CCOCC1", "inhibition": -0.44}, {"smiles": "Cc1ccc(N(Cc2cc3ccccc3[nH]c2=O)S(C)(=O)=O)cc1", "inhibition": -5.78}, {"smiles": "Cc1[nH]c2ccccc2c1C(C[N+](=O)[O-])c1cccc(O)c1", "note": "(configuration not stated)", "inhibition": 0.72}, {"smiles": "O=c1[nH][nH]c(-c2ccccc2O)c1C(C[N+](=O)[O-])c1ccccc1", "note": "(configuration not stated)", "inhibition": 25.6}, {"smiles": "O=C(N/N=C/c1ccco1)c1cc(-c2cccc(Br)c2)nc2ccccc12", "inhibition": 5.09}, {"smiles": "CCOc1ccc2nc(N/C(N)=N/C(=S)Nc3ccc(C)c(C)c3)nc(C)c2c1", "inhibition": 39.5}, {"smiles": "CCOc1ccc2nc(N/C(N)=N/C(=S)Nc3ccc(OC)cc3)nc(C)c2c1", "inhibition": 1.27}, {"smiles": "CCNC(=S)/N=C(\\N)Nc1nc(C)c2cc(C)ccc2n1", "inhibition": 26.4}, {"smiles": "Cc1cccc(NC(=S)/N=C(\\N)Nc2nc(C)c3cc(C)ccc3n2)c1", "inhibition": 8.71}, {"smiles": "COc1ccc(N2CCN(C(=O)c3cc4cc(Cl)ccc4[nH]3)CC2)cc1", "inhibition": -7.94}, {"smiles": "COc1ccc(Cl)cc1NC(=O)CN1CCCCCC1", "inhibition": -5.19}, {"smiles": "Cc1ccc(S(=O)(=O)CC(=O)N2CCN(c3ccc(F)cc3)CC2)cc1", "inhibition": -10.4}, {"smiles": "O=c1c2ccccc2c(=O)n2n1Cc1ccccc1C2", "inhibition": 0}, {"smiles": "Cc1cccc(/C=C/C(=O)c2ccc(N3CCOCC3)cc2)c1", "inhibition": -1.54}, {"smiles": "CCC1CSC(Nc2ccc(C(=O)/C=C/c3ccc(Oc4ccccc4)cc3)cc2)=N1", "note": "(configuration not stated)", "inhibition": 4.72}, {"smiles": "Cc1ccc(N(CC(O)CN2C(=O)NC(C)(C)C2=O)S(=O)(=O)c2ccc([N+](=O)[O-])cc2)cc1", "note": "(configuration not stated)", "inhibition": 0.97}, {"smiles": "COC(=O)c1cc(C(=O)OC)[nH]n1", "inhibition": -0.31}, {"smiles": "COc1ccccc1NC(=O)N1CCCC1C(=O)NCc1ccccc1Cl", "note": "(configuration not stated)", "inhibition": 3.2}, {"smiles": "Cc1ccc(S(=O)(=O)/N=C(\\CN2CCCCC2)N2CCOCC2)cc1", "inhibition": -3.15}, {"smiles": "Cc1ccc(S(=O)(=O)/N=C(\\CN2CCOCC2)N2CCOCC2)cc1", "inhibition": 2.72}, {"smiles": "CC(=O)c1c(C)[nH]c(C(=O)CSc2nc3ccccc3c(=O)n2CCCO)c1C", "inhibition": 10.8}, {"smiles": "O=C(NC1CCOCC1)C1CCC(=O)N(Cc2ccc(Cl)cc2)C1", "note": "(configuration not stated)", "inhibition": -7.32}, {"smiles": "Cc1ccc(C(=O)C2CCOC(C)(C)C2)cc1", "note": "(configuration not stated)", "inhibition": -6.79}, {"smiles": "Cc1ccc(-c2csc(NCCn3c(-c4ccncc4)nc4ccccc43)n2)cc1", "inhibition": -3.83}, {"smiles": "Cc1ccc(-c2csc(N3CCC[C@@H]3C(=O)NCCn3c(-c4ccncc4)nc4ccccc43)n2)cc1", "inhibition": 58.4}, {"smiles": "COc1cc2c(cc1OC)CN(C1CCC(C)CC1)CC2", "note": "(configuration not stated)", "inhibition": 8.03}, {"smiles": "CC(C)N=C(NC#N)SCc1ccccc1F", "inhibition": -3.3}, {"smiles": "CCNc1nc(C)nc2c1oc1ccccc12", "inhibition": 2.03}, {"smiles": "COc1ccc(CCNc2nc(C)nc3c2oc2ccccc23)cc1OC", "inhibition": 2}, {"smiles": "COc1ccccc1NS(=O)(=O)c1cccc(C(=O)NN)c1", "inhibition": -5.02}, {"smiles": "COc1cc(NC(=O)Cc2ccc([N+](=O)[O-])cc2)c(C(=O)O)cc1OC", "inhibition": 20.1}, {"smiles": "CN(C)c1ccc(C(=O)/C=C/c2cccnc2)cc1", "inhibition": -3.39}, {"smiles": "COc1cc(C(=O)/C=C/c2cccnc2)ccc1O", "inhibition": 52.2}, {"smiles": "O=C(/C=C/c1cccnc1)c1ccc(O)cc1", "inhibition": 2.21}, {"smiles": "O=C(/C=C/c1cccnc1)c1ccccc1O", "inhibition": 4.14}, {"smiles": "Cc1ccc2nc(-c3ccc(NC(=O)CCS(=O)(=O)c4ccccc4)cc3)sc2c1", "inhibition": 1.52}, {"smiles": "O=C(CN(Cc1ccco1)C(=O)CNS(=O)(=O)c1ccccc1)NCc1ccccc1", "inhibition": 0.41}, {"smiles": "Cc1ccc(N2C(=O)C3C4C=CC(CNC(=S)Nc5ccc(Cl)cc5)(O4)C3C2=O)cc1", "note": "(configuration not stated)", "inhibition": 0.99}, {"smiles": "Cc1ccc(NC(=O)Nc2ccc3c(c2)CCC3)c(C)c1", "inhibition": -10.3}, {"smiles": "Cc1ccc2[nH]c3nc(N/N=C/c4cccc(O)c4)nnc3c2c1", "inhibition": 3.58}, {"smiles": "Cc1ccc(C(=O)ONc2ccc(N=NC(=O)c3ccccc3O)cc2)cc1", "inhibition": 2.47}, {"smiles": "O=Nc1ccc(NOC(=O)c2ccccc2)cc1", "inhibition": 14}, {"smiles": "CCCn1c(C)cc(C(=O)CN2C(=O)c3cccc(N)c3C2=O)c1C", "inhibition": -10}, {"smiles": "Oc1ccc(Cl)cc1N=Nc1ccccc1", "inhibition": -8.24}, {"smiles": "COc1ccc(-c2[nH]ncc2N=Nc2ccccc2)cc1", "inhibition": 8.09}, {"smiles": "CCOC(=O)c1[nH]c2ccccc2c1NC(=O)c1ccc(Br)o1", "inhibition": -1.61}, {"smiles": "CN(C)c1ccc(/C=C/c2cccc[n+]2[O-])cc1", "inhibition": 1.21}, {"smiles": "CN(C)c1ccc(/C=C/c2cc[n+](C)cc2)cc1", "inhibition": 7.78}, {"smiles": "Cc1cc(C(=O)OCC(=O)Nc2cccc(F)c2)c(C)n1C1CC1", "inhibition": 0.41}, {"smiles": "CCN(CC)CCn1c(SCC(=O)NCc2ccccc2)nc2c(sc3ccccc32)c1=O", "inhibition": 6}, {"smiles": "CCN(CC)CCn1c(SCC(=O)Nc2ccc(F)cc2)nc2c(sc3ccccc32)c1=O", "inhibition": 4.95}, {"smiles": "COCCn1c(-c2ccccc2)cc(C(=O)O)c1C", "inhibition": 6.01}]}]}
